Pf growth 96h – P. falciparum growth inhibition at 96 hours. P. falciparum luciferase reporter growth, 96 h. Potency, µM (doses to about 28.7 µM), for the others: at the highest dose activity change, negative = inhibition, usual class: inhibitors. 6.9% of 320,000 active; further: potency means the concentration at half of the fitted maximal effect; on the % scale 0 is the no-effect control and ±100 the full control effect
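Infected RBCs, 2% Hct / 0.05% parasitemia final; luciferase-reporter P. falciparum; cpd 96 h, 37 C, 5% CO2; luciferase detection reagent; luminescence.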
NS1 inh – inhibitors of influenza NS1 protein function | Potency, µM (highest dose often 46.1 µM), for inactives: at the top dose activity, positive = more growth | 0.4% of 270,000 active; calls by dose curve; further: potency means the concentration at half of the fitted maximal effect; actives are rising curves; nearly all actives have a fitted effect of over 50% in size
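S. cerevisiae expressing influenza A NS1, grown in glucose, washed, then diluted 1:100 into pH 6.0 -URA galactose medium with 23 nl compound. Growth recovery read as OD600; NS1-free strain serves as control.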
Sm TGR block – blocks Schistosoma mansoni thioredoxin glutathione reductase | Q962Y6 | purified TGR, DTNB reduction, TNB absorbance 405 nm | Potency, µM (doses to about 114 µM), without a hit: at the highest dose activity change, negative = inhibition, actives largely listed as inhibitors | 3% of 360,000 active | AID 485364; further: potency means the concentration at half of the fitted maximal effect; on the % scale 0 is the no-effect control and ±100 the full control effect; nearly all actives have a fitted effect of over 60% in size
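First, TGR (20 nM dispensed) and NADPH were mixed with compound. Second, a 15 min room-temperature incubation followed. Third, further NADPH and then DTNB were added to start the reaction. Finally, TNB absorbance was monitored kinetically.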
Pf growth 48h – P. falciparum growth inhibition at 48 hours (one generation); Potency, µM (doses to about 28.7 µM), for the others: at the top dose activity change, negative = inhibition, usual class: inhibitors; P. falciparum luciferase growth in erythrocytes, 48 h; 5.9% of 310,000 active; further: potency means the concentration at half of the fitted maximal effect; on the % scale 0 is the no-effect control and ±100 the full control effect
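Cell-based growth assay: transgenic P. falciparum expressing firefly luciferase, cultured in red cells within RPMI 1640 containing 0.5% w/v Albumax, 24 mM bicarbonate and gentamycin. A drop in luciferase activity indicates inhibition.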
Cycloheximide cs – affects cycloheximide protein synthesis inhibition readout, counter-screen. cell reporter, cycloheximide protein synthesis inhibition counterscreen. max response, %. 12% of 300,000 active; in the data active means max response mostly above about 13%, no sharp cut-off; inactive means mostly below about 14%; further: read at 38.3 µM for the half of the compounds with a filed dose; 0% is about no effect
Shiga inhibitor – blocks Shiga toxin action in Vero cells; Vero cells, Shiga toxin protein synthesis inhibition reporter; inhibition, % at 38.7 µM; 9.2% of 290,000 active; AID 2315; in the data active means inhibition mostly above about 28%, no sharp cut-off; inactive means mostly below about 43%; further: 0% is about no effect
The depositor's hits bear a star; i = inactive; u = inconclusive; x = no result shown; [ ] = remark or other dose. Only some compounds are listed: those with a hit (about 21% of all), similar ones and a draw of the others. Unless noted, the call rests on the fitted dose curve; in most records, active means well fitted curve in the direction sought with a large enough effect; inconclusive means small, poorly fitted or top-dose-only effect, or another doubt; inactive means no such curve, though single readings can be large; an effect the other way counts as inactive or inconclusive.

SMILES	Pf growth 96h	NS1 inh	Sm TGR block	Pf growth 48h	Cycloheximide cs	Shiga inhibitor
Cc1ccccc1-c1noc(C(C)NC(=O)c2ccco2)n1 (stereo unspecified)	19%	-10%	u	23%	-3	-13
Cc1cc(C)cc(OCC(=O)OCC(=O)c2cc(C)n(C3CC3)c2C)c1	5%	-4%	1%	15%	-3	-12
COc1cccc(NC(=O)CCc2nnc3ccc(N4CCN(c5cccc(OC)c5)CC4)nn23)c1	u	8%	0%	u	-3	22
O=c1oc2cc(O)ccc2cc1-c1nc2c(s1)CCc1ccccc1-2	9.3µM*	18%	-4%	-8%	2	-7
CCOC(=O)c1ccccc1NC(=O)CN1C(=O)CC(c2ccccc2)Sc2ccccc21 (stereo unspecified)	x	x	-3%	x	x	x
COc1ccc(-n2nnnc2-c2cccnc2)cc1	9.3µM*	0%	14%	0%	1	-10
Cc1cccc(NC(=O)CCS(=O)(=O)c2ccccc2)c1	-2%	0%	84%	90%	30*	47*
COCCn1c(SCC(=O)NCc2ccco2)nnc1C(C)C	-3%	3%	45µM*	-3%	-1	-5
COc1ccc(OC)c(NC(=O)c2nnn(Cc3ccccc3C)c2N)c1	u	-37%	2%	12µM*	1	17
Cc1nn(CCO)c2nc(-c3cccs3)cc(C(F)(F)F)c12	0%	27%	25µM*	4%	10	-4
COc1ccc(CNC(=S)N/N=C(\C)c2ccc(OC)cc2)cc1	u	-4%	11%	10%	15	64*
CCNC(=S)N1CCCC(C(N)=O)C1 (stereo unspecified)	14%	x	-1%	12%	3	1
Cc1ccc(NC(=O)CN(C)C(=O)COC(=O)CNS(=O)(=O)c2ccc(F)c(F)c2F)cc1	61%	x	-3%	42%	x	x
Cc1cccc(N2C(=O)CC(N(O)c3ccccc3)C2=O)c1 (stereo unspecified)	13%	-1%	u	46%	28*	59
Cc1cc(C(=O)CN2C(=O)NC3(CCCc4ccccc43)C2=O)c(C)n1Cc1ccco1 (stereo unspecified)	x	0%	-30%	1.7µM*	2	3
CCOC(=O)COc1cnc2ccccc2n1	0%	5%	28%	u	2	13
Cc1ccc(CNc2ccc(CNc3ncn[nH]3)cc2)cc1	-16%	14%	-17%	x	15*	36
CCOC(=O)c1cc(S(=O)(=O)Nc2ccc(OC)c(Cl)c2)[nH]n1	x	x	1%	x	x	x
Cc1ccc(C(=O)c2nccn2C)cc1C	60%	-3%	3%	37%	42*	46
CC(C)N(C(=O)CSc1nnc(NC(=O)c2cccs2)s1)C(C)C	10µM*	2%	0%	u	-3	-8
O=c1c2[nH]c3ccc(F)cc3c2nc2n1CCCS2	-1%	x	2%	54%	25*	54*
NC(=O)C1=C[C@@H](c2ccc(Br)cc2)C[C@@H](OCCCCO)O1	0%	-1%	u	0%	7.8*	19
Cc1cc(C)nc(NC(=O)/C=C/c2ccc3c(c2)OCO3)c1	195%	12%	-1%	161%	52*	66*
Cc1cccc(-c2nc3nc(C)cc(NC(C)c4ccccc4)n3n2)c1 (stereo unspecified)	x	x	-9%	x	x	x
COc1ccc(OC)c2c1sc(=NC(=O)c1ccco1)n2C	u	-12%	-24%	x	-2	-8
SMILES	Pf growth 96h	NS1 inh	Sm TGR block	Pf growth 48h	Cycloheximide cs	Shiga inhibitor
CCC(/C=N/NC(=O)C(N)=O)CC	11%	2%	-8%	12%	8	3
Cc1ccc(NC(=O)COC(=O)CNC(=O)c2ccco2)cc1	54%	x	-1%	190%	-4	4
COc1cc(/C=C/c2ccc3c(Br)cc(Br)c(O)c3n2)ccc1O	3.7µM*	-64%	-30%	9.3µM*	-2	-5
O=C(Nc1ccccn1)c1ccc(Br)s1	4%	-30%	16%	127%	40*	x
CCOc1ccc(/C=C/c2nc(C#N)c(NCCc3ccccc3)o2)cc1	x	x	4%	x	x	x
O=C(NC(=S)NCCN1CCOCC1)c1ccc(Cl)cc1	1%	8%	7%	8%	24*	34
CCN(c1ccc(C)cc1C)S(=O)(=O)c1nnc(NC(=O)CC(C)C)s1	x	x	1%	x	x	x
COc1ccc(Cl)cc1NC(=O)c1noc2c1CCCC2	194%	x	0%	5%	19*	51*
N/C(=N\OC(=O)COc1ccc(Br)cc1Cl)c1cccnc1	0%	13%	-5%	130%	45*	93*
C=CCN1C(=O)c2ccc(C(=O)N3CCN(S(=O)(=O)c4cccc(F)c4)CC3)cc2C1=O	8%	x	-8%	35%	x	x
O=C(Nc1ccc(F)cc1)c1csc2c1CCCCC2	x	x	6%	x	x	x
CC(C)COC(=O)NCC12C=CC(O1)C1C(=O)N(c3ccc(Cl)cc3)C(=O)C12 (stereo unspecified)	34%	-135%	1.6µM*	-2%	1	12
O=C(CCNS(=O)(=O)c1ccccc1)OCc1nnc(-c2ccccc2)o1	97%	x	-4%	69%	x	x
CCN(CC)S(=O)(=O)c1ccc(F)c(C(=O)NCCC(C)C)c1	4.1µM*	-2%	-1%	-21%	1	18
NS(=O)(=O)c1ccc(NC(=O)Cc2c(F)cccc2Cl)cc1	u	7%	6%	-3%	-3	-11
COc1cccc(NC(=S)/C(=C(\[O-])c2ccc([N+](=O)[O-])cc2)[n+]2ccccc2)c1	-13%	x	2%	0%	24*	66*
NNC(=O)Cc1cccnc1	x	11%	x	x	x	x
CCOC(=O)Cn1nc(/C=C/c2ccc(C(C)C)cc2)ccc1=O	73%	-3%	1%	99%	9.7*	33
Cc1cccc(NC(=O)CCNS(=O)(=O)c2ccc(Cl)cc2)c1	2%	0%	-13%	27%	-3	4
CCOC(=O)c1ccc(N=NN(C)C)cc1	-10%	-28%	1%	110%	31*	91*
CN(C)/C=C/C(=O)c1cnc(-c2cccc(Cl)c2)s1	148%	9%	-12%	110%	25*	67*
C/C(=N\Nc1nnc2c3ccccc3n(C)c2n1)c1ccc(C)o1	u	-15%	-11%	u	13	29
